The nature of assay [1]: Validation screen for inhibitors of Lassa infection (AID 463096). Further: on the % scale 0 is the no-effect control and ±100 the full control effect.
Assay [2] is described as follows: Inducers of the Endoplasmic Reticulum Stress Response (ERSR) in human glioma: Validation (AID 504836; active means well fitted curve in the direction sought with a large enough effect; an effect the other way counts as inactive or inconclusive; further: 0% is about no effect). Summed up:
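Stably transfected U87-MG glioma cells carrying a GRP78-based luciferase sensor; 16 h compound incubation. Luminescence end-point read 10 min after Bright-Glo addition at room temperature.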

Assay [3] in a line: qHTS for Inhibitors of the Functional Ribonucleoprotein Complex (vRNP) of Lassa (LASV) Arenavirus: LASV Primary Screen - GLuc reporter signal (AID 1347082; calls by dose curve; tested in HEK293 reporter line; further: on the % scale 0 is the no-effect control and ±100 the full control effect; nearly all actives have a fitted effect of over 60% in size). (qHTS replaces the single test concentration by a dilution series.)
A short description of assay [4]: qHTS for Inhibitors of the Functional Ribonucleoprotein Complex (vRNP) of Lassa (LASV) Arenavirus: Viability assay - alamar blue signal for LASV Primary Screen (AID 1347083; calls by dose curve; tested in HEK293 reporter line; further: on the % scale 0 is the no-effect control and ±100 the full control effect; nearly all actives have a fitted effect of over 80% in size).
Assay [5] in a line: qHTS for Inhibitors of the Functional Ribonucleoprotein Complex (vRNP) of Lymphocytic Choriomeningitis Arenaviruses (LCMV): Viability assay - alamar blue signal for LCMV Primary Screen (AID 1347085; calls by dose curve; tested in HEK293 reporter line; further: on the % scale 0 is the no-effect control and ±100 the full control effect; nearly all actives have a fitted effect of over 80% in size).
The target of assay [6] is Nucleoprotein (Lymphocytic choriomeningitis virus (strain Armstrong)) (UniProt P09992). As to the kind of experiment: qHTS for Inhibitors of the Functional Ribonucleoprotein Complex (vRNP) of Lymphocytic Choriomeningitis Arenaviruses (LCMV): LCMV Primary Screen - GLuc reporter signal (AID 1347086). Further: on the % scale 0 is the no-effect control and ±100 the full control effect; nearly all actives have a fitted effect of over 70% in size.
Nucleoprotein (Lymphocytic choriomeningitis virus (strain Armstrong)), sequence (P09992 whole entry, looked up): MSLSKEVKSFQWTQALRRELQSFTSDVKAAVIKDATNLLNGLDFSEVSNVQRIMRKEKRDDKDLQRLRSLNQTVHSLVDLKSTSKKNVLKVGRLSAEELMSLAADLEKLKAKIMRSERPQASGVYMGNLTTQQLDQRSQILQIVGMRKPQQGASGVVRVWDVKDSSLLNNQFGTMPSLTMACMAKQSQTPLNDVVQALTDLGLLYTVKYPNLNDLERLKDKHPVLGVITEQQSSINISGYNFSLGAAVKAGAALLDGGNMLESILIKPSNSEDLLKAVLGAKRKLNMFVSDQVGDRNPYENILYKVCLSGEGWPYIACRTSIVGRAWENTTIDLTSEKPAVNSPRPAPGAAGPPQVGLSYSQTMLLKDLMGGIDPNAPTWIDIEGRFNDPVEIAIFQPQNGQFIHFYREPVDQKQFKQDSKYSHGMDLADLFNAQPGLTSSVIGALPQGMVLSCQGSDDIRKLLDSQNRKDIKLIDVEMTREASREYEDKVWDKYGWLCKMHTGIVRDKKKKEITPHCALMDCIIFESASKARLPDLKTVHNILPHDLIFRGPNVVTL
The nature of assay [7]: Primary qHTS for inhibitors of SARS-S pseudo-typed particle cell entry (AID 1479145). Further: nearly all actives have a fitted effect of over 45% in size. On activity change, negative = inhibition: on the % scale 0 is the no-effect control and ±100 the full control effect.
Assay [8] can be described thus: Primary qHTS for Huh7 cytotoxicity: counterscreen for inhibitors of MERS-S pseudotyped particle cell entry (AID 1479147). As to conditions: outcome: dose series up to 57.1 µM unless noted.
Assay [9] in a line: Primary qHTS for inhibitors of MERS-S pseudo-typed particle cell entry (AID 1479149). Further: nearly all actives have a fitted effect of over 60% in size. On activity change, negative = inhibition: on the % scale 0 is the no-effect control and ±100 the full control effect.
Assay [10] can be described thus: Primary qHTS for Vero E6 cytotoxicity: counterscreen for inhibitors of SARS-S pseudo-typed particle cell entry (AID 1479150). As to conditions: outcome: dose series up to 57.1 µM unless noted.
Assay [11] is described as follows: Primary qHTS to identify inhibitors of SARS-CoV-2 cell entry (AID 1645846). Further: nearly all actives have a fitted effect of over 45% in size. As to conditions: activity change, negative = inhibition: at 57.1 µM (top of the series) unless noted. Summed up:
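Luminescence readout (Bright-Glo luciferase) 48 h after pseudoparticle addition. HEK293-ACE2 cells, 1500/well; compound pre-incubation 1 h; Normalized to spike PP and bald PP.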

Assay [12] can be described thus: Cytotoxicity counterscreen for inhibitors of SARS-CoV-2 cell entry (AID 1645845). Further: nearly all actives have a fitted effect of over 50% in size. Summed up: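 Counterscreen run in the same HEK293-ACE2 line as the pseudotyped-particle entry assay, without particles. Viability after 48 h at 37 C was read as ATP luminescence, scaled between cell-containing and cell-free wells.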
Assay [13] can be described thus: VSVG counterscreen qHTS to identify inhibitors of SARS-CoV-2 cell entry (AID 1645847). Further: potency means the concentration at half of the fitted maximal effect; nearly all actives have a fitted effect of over 65% in size. Summed up: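 HEK293-ACE2 cells (Expi293F stably expressing human ACE2) were pretreated with compound for 1 h at 37 °C, then infected with MLV-based VSV-G pseudotyped particles for 48 h. Luciferase luminescence was normalized to VSV-G PP and bald PP wells.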
(In general: Counterscreens check selectivity or assay interference.)

The target in assay [14] is Alpha-galactosidase (Coffea arabica) (UniProt Q42656). As to the kind of experiment: Counterscreen for Glucocerebrosidase Inhibitors: qHTS Assay for Coffee Bean alpha-Galactosidase at pH 4.5 (AID 957; active means well fitted curve in the direction sought with a large enough effect; an effect the other way counts as inactive or inconclusive;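 further: plate controls were enzyme alone for no effect and no enzyme for full effect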). Summed up:
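Enzyme is added first (2 nM final), then compounds titrated from 0.7 nM to 77 uM, then 80 uM 4-methylumbelliferyl alpha-D-galactopyranoside; after 20 min at room temperature a pH 10 NaOH/glycine stop precedes fluorescence reading at 365/440 nm.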

Assay [15] has the same target. The assay can be described thus: Counterscreen for Glucocerebrosidase Inhibitors: qHTS Assay for Coffee Bean alpha-Galactosidase at pH 5.9 (AID 998; active means well fitted curve in the direction sought with a large enough effect; an effect the other way counts as inactive or inconclusive;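 further: plate controls were uninhibited enzyme for no effect and no-enzyme basal signal for full effect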). Summed up:
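Enzyme 2 nM + cpd (0.7 nM–77 uM titration) + 4-MU-alpha-Gal 80 uM, pH 5.9 citrate/Tween-20, RT 20 min, NaOH/glycine stop pH 10, fluor 365/440. Normalized to no-enzyme and full-activity controls; Hill-fit AC50.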

In assay [16] the target is Bile acid receptor (Homo sapiens) (UniProt Q96RI1). The assay can be described thus: qHTS assay for small molecule agonists of farnesoid X receptor signaling (AID 588527).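 Further: 0% = vehicle basal and 100% = reference agonist.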 The settings on record: HEK293T FXR-UAS-bla, beta-lactamase ratio, 16 h; activation: stronger effect = higher value. Summed up:
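Agonist-mode beta-lactamase reporter in GeneBLAzer FXR-UAS-bla HEK293T cells, titration up to 92 uM, 16 h exposure at 37 C, CCF4 fluorescence. Response scaled to DMSO (0%) and 100 uM chenodeoxycholic acid (100%), then Hill-fitted for EC50 and efficacy.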

Assay [17] addresses Peroxisome proliferator-activated receptor delta (Homo sapiens) (UniProt Q03181). The assay can be described thus: qHTS assay for small molecule agonists of peroxisome proliferator-activated receptor delta signaling (AID 588534).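 Further: 0% = DMSO basal wells and 100% = positive control agonist at 10 µM.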 Summed up: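 Agonist-mode qHTS; reporter cells, 5 hrs 37 C pre-incubation; compound titration, 18 hrs 37 C; CCF4 dye, 2 hrs RT; fluorescence read. EC50/efficacy via Hill fit.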

The target in assay [18] is Cytochrome P450 1A2 (Homo sapiens) (UniProt P05177). The assay can be described thus: p450-cyp1a2 (AID 410). Further: potency means the concentration at half of the fitted maximal effect. An outline of the steps: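 O-Demethylation of luciferin 6' methyl ether by human CYP1A2 is monitored as luciferase luminescence. Substrate sits at Km (100uM); enzyme is 20nM. Values are scaled to 57 uM furafylline as maximal inhibition.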
Cytochrome P450 1A2 (Homo sapiens), sequence (P05177 whole entry, looked up): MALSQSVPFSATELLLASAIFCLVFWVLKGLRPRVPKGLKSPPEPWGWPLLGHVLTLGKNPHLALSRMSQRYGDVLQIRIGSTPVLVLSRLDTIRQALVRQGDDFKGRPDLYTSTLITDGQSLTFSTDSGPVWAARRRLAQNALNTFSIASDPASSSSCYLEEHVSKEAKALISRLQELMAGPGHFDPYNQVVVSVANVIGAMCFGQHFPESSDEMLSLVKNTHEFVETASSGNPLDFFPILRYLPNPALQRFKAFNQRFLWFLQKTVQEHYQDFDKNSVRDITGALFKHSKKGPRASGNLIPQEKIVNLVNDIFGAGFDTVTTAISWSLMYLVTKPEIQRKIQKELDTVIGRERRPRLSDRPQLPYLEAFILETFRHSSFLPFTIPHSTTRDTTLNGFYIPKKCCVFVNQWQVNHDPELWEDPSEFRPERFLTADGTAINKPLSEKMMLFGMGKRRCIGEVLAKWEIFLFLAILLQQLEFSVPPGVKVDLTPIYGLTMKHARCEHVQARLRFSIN
Assay [19] deals with Glucocorticoid receptor (Homo sapiens) (UniProt P04150). As to the kind of experiment: GR-GFP Redistribution (AID 450;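 active means compounds whose dose series gives a full or clear partial fitted curve of increased nuclear translocation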; further: potency means the concentration at half of the fitted maximal effect). As to conditions: U2OS GR-GFP nuclear translocation, laser cytometry, 2 h.
Glucocorticoid receptor (Homo sapiens), sequence (P04150 whole entry, looked up, the tested form may be a part): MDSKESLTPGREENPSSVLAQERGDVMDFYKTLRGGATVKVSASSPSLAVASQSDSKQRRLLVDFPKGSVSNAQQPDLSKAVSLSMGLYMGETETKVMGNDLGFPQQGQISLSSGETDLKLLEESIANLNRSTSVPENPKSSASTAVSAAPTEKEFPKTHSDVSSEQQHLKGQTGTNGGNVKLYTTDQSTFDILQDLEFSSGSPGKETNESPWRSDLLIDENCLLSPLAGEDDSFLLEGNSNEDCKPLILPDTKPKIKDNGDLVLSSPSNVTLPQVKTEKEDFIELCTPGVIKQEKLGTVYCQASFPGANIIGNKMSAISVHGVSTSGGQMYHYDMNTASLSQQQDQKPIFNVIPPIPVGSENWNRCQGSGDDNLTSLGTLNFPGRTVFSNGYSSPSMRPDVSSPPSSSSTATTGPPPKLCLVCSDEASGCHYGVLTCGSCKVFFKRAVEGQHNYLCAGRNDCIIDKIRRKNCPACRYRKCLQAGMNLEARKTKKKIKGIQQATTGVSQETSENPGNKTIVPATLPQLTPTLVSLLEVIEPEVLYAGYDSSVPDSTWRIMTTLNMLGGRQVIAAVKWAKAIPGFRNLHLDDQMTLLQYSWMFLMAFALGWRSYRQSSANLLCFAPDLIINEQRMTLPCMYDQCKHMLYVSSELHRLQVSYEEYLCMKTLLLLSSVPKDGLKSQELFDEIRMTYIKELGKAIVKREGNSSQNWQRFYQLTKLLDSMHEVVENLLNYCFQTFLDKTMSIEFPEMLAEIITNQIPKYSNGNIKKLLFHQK
Assay [20] has the same target. The assay can be described thus: GR-EFC Redistribution (AID 451). Further: potency means the concentration at half of the fitted maximal effect. As to conditions: CHO-K1 GR-EFC translocation, beta-gal luminescence, 2 h. An outline of the steps: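 CHO-K1 cells expressing nuclear EA and GR-ED fragments of b-gal; compounds titrated up to 46 uM final, 2 h at 37 C. GR nuclear translocation read as complemented b-gal luminescence after 1 h RT detection.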

Assay [21] concerns the target Mitogen-activated protein kinase 10 (Mus musculus) (UniProt Q61831). The assay can be described thus: JNK3 AlphaScreen Assay (AID 530; active means well fitted curve in either direction with a large enough effect, not every such curve was filed as active;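 further: kinase came from lysate of stimulated human HepG2 cells; signal reports phosphorylation of biotinylated GST-cJun 1-79 at Ser73 with 10 µM ATP; on the % scale 0 is the no-effect control and ±100 the full control effect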). An outline of the steps:
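Activity was read by AlphaScreen after JNK3-containing HepG2 lysate (cytokine pre-activated) phosphorylated biotinylated GST-cJun with 10 uM ATP at room temperature. Phospho-Ser73 cJun antibody with Protein-A acceptor beads provided detection.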
A general note: Alpha assays give light when donor and acceptor beads are brought close together.

Assay [22] addresses Cytochrome P450 3A4 (Homo sapiens) (UniProt P08684). As to the kind of experiment: qHTS Assay for Activators of Cytochrome P450 3A4 (AID 885; active means well fitted curve in the direction sought with a large enough effect; an effect the other way counts as inactive or inconclusive; further: nearly all actives have a fitted effect of over 65% in size). An outline of the steps: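 Luminescent readout of luciferin formed from 25 uM Luciferin-PPXE (KM level) by 20 nM CYP3A4 in 200 mM KPO4, with 60 min NADPH-driven reaction at room temperature after 10 min compound exposure. Ketoconazole (57 uM) defined 100% inhibition.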

The target in assay [23] is Ubiquitin carboxyl-terminal hydrolase 1 (Homo sapiens) (UniProt O94782). The assay can be described thus: Inhibitors of USP1/UAF1: Pilot qHTS (AID 504865; active means well fitted curve in the direction sought with a large enough effect; an effect the other way counts as inactive or inconclusive;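 further: rhodamine fluorescence freed from ubiquitin-rhodamine substrate followed over time; top concentration of the series differs between compounds; on the % scale 0 is the no-effect control and ±100 the full control effect; nearly all actives have a fitted effect of over 35% in size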). Summed up: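 USP1/UAF1 complex (1nM) preincubated with compound 15 min at room temperature, then Ub-Rho substrate (150nM final) added. Fluorescence read kinetically at 480/540 nm, 6 reads every 60 seconds. Buffer: 50mM HEPES pH 7.8, 0.5mM EDTA, 0.1 mg/ml BSA, 1mM TCEP, 0.01% Tween-20.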
Ubiquitin carboxyl-terminal hydrolase 1 (Homo sapiens), sequence (O94782 whole entry, looked up): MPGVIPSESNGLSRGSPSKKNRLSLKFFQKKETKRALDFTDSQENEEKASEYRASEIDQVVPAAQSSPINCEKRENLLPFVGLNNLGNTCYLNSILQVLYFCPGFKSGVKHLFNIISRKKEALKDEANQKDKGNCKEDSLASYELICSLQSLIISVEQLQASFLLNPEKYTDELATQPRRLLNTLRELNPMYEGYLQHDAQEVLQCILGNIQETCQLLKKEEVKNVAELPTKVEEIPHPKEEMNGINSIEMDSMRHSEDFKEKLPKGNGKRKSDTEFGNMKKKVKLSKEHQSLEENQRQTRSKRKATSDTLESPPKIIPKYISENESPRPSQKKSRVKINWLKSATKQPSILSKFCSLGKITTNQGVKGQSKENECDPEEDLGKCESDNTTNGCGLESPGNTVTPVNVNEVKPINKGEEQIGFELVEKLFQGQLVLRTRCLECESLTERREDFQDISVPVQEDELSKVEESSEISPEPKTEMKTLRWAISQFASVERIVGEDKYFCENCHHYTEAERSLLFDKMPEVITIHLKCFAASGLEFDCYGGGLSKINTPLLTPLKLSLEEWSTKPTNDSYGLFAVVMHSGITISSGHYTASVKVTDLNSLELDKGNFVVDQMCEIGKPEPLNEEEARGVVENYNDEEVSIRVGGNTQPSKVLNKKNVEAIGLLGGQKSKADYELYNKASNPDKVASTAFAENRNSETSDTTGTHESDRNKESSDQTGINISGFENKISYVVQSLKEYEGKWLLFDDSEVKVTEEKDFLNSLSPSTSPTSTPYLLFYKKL

The target in assay [24] is DNA dC->dU-editing enzyme APOBEC-3G (Homo sapiens) (UniProt Q9HC16). The assay can be described thus: qHTS for inhibitors of Vif-A3G interactions: Validation (AID 588379; active means well fitted curve in the direction sought with a large enough effect; an effect the other way counts as inactive or inconclusive; further: 0% is about no effect). An outline of the steps:
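Yellow fluorescence (Ex 488, Em 500-530) of Vif-coexpressing HeLa A3G-eYFP cells, scanned by Acumen cytometer, reports blocked A3G degradation. Cells plated at 700/well overnight at 37 deg C before compound addition, then a further overnight compound incubation at 37 deg C.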

SMILES strings stand for the structures. Inconclusive results are not listed. The source made the active and inactive calls. Unless noted, the call rests on the fitted dose curve.

Alpha-galactosidase (Coffea arabica), sequence (Q42656 whole entry, looked up): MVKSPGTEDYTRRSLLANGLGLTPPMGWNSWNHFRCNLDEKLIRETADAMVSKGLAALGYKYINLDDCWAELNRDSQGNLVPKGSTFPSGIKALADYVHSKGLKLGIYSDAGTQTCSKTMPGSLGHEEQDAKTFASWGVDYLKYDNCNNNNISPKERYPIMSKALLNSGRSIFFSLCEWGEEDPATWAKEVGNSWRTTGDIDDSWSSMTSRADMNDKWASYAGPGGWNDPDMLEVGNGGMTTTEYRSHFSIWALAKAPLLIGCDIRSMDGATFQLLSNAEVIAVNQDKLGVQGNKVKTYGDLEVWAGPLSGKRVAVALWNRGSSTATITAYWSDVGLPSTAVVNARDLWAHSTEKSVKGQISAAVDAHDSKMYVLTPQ
DNA dC->dU-editing enzyme APOBEC-3G (Homo sapiens), sequence (Q9HC16 whole entry, looked up): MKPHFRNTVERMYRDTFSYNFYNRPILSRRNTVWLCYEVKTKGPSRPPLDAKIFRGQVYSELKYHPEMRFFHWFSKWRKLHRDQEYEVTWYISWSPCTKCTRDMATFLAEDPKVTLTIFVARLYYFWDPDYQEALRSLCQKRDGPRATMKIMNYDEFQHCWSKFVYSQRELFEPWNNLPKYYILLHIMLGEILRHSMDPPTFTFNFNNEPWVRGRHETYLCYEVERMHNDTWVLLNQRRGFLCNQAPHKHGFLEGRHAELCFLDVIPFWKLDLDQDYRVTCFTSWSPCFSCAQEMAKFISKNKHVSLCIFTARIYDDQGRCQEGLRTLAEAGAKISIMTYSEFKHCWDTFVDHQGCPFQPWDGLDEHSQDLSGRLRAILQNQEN
Peroxisome proliferator-activated receptor delta (Homo sapiens), sequence (Q03181 whole entry, looked up): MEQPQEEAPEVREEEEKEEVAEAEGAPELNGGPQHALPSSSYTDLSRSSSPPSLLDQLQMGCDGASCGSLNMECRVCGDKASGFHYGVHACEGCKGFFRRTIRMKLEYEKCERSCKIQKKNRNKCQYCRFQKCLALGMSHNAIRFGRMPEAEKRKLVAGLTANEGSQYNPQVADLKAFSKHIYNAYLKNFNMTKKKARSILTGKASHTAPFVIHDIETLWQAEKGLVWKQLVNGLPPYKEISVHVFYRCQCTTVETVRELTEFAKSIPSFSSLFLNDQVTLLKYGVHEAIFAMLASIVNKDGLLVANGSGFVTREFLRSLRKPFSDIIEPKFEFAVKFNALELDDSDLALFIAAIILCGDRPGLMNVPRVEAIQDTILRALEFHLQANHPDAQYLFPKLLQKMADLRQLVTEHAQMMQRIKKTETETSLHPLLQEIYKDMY
Cytochrome P450 3A4 (Homo sapiens), sequence (P08684 whole entry, looked up): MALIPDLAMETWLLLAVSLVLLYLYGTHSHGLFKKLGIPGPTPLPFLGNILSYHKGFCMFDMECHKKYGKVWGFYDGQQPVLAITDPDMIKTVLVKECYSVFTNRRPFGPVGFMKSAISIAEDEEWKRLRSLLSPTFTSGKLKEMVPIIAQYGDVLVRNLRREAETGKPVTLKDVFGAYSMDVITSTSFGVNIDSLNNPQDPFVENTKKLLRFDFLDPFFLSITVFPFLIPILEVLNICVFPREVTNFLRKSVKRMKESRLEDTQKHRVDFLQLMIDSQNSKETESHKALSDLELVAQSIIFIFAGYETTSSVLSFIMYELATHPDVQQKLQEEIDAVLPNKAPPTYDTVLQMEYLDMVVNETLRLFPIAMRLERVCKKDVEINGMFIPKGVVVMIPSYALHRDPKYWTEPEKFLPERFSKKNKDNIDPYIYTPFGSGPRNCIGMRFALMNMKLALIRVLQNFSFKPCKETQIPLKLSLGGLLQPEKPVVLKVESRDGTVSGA
Bile acid receptor (Homo sapiens), sequence (Q96RI1 whole entry, looked up): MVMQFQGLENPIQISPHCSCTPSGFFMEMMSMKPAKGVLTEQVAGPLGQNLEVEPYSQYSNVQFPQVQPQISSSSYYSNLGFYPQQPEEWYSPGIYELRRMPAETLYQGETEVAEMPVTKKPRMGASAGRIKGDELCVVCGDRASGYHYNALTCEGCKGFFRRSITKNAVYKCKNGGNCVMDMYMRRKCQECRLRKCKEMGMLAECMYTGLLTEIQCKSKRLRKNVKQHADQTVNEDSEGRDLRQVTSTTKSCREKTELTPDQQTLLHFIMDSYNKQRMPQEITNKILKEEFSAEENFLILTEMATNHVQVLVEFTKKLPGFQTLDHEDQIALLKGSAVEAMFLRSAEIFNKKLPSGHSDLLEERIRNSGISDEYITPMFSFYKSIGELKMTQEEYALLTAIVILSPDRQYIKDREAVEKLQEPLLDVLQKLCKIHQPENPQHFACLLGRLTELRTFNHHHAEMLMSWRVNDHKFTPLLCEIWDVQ

`CCC(NC(C)C)C(O)c1ccc(O)c(O)c1` (centres undefined): the Potency result in assay [1], in assay [3], in [4], in assay [5], in [6] and in assay [7] was “inactive” each time. In addition, the Potency result in [9] was “inactive”. Further, the compound was classed as inactive in [2], in [8] and in [10]. Further, the activity change, negative = inhibition in assay [11] was -5.57%.

With `CCOC(=O)[C@@H](N)Cc1ccc(-c2cc(O[C@H](c3ccc(Cl)cc3-n3ccc(C)n3)C(F)(F)F)nc(N)n2)cc1`, the Potency result in assay [3], in assay [4], in [5], in assay [6], in assay [7] and in assay [9] was “inactive” in each case. Also, the Potency entry in assay [12] was “inactive”. The call in assay [8] and in [10] was inactive. The Potency in assay [13] was 19.2 µM (active).

Take `CC(=O)O[C@H]1CC2(C)[C@@H](C[C@@H](O)[C@H]3[C@@]4(C)CC[C@@H](O)[C@@H](C)[C@@H]4CC[C@@]32C)C1=C(CCC=C(C)C)C(=O)O` (some centres undefined): the Potency result in assay [1], in assay [3], in assay [4], in [5], in [6] and in [7] was “inactive” throughout. Moreover, the Potency entry in [9] and in assay [12] was “inactive” throughout. Besides, the compound was classed as inactive in assay [2], in assay [8] and in [10]. Further, the activity change, negative = inhibition in assay [11] is -17.3%.

Regarding `Nc1cc(Cl)c(NC2=NCCN2)c(Cl)c1`, the compound was classed as inactive in [14], in assay [15], in assay [2], in assay [8] and in assay [10]. In addition, the Potency entry in assay [1], in [3], in [4], in assay [5], in assay [6] and in assay [7] was “inactive” each time. Further, the Potency result in assay [9] and in assay [12] was “inactive” in each case. In addition, in [11], the activity change, negative = inhibition was -17%.

Consider `N[C@@H](Cc1ccc(O)c(O)c1)C(=O)O`, for which the result in assay [14], in [15] and in [2] was inactive. Besides, in [16], the activation is 1.53% (inactive). The Potency entry in assay [17], in assay [3], in assay [4], in [5], in assay [6] and in [12] was “inactive” each time. For the same compound, the outcome is “inactive [at 0.573 µM]” in assay [7], “inactive [at 0.573 µM]” in assay [8], “inactive [at 0.573 µM]” in assay [10] and “inactive [at 0.702 µM]” in assay [11]. The values for the activity change, negative = inhibition in assay [9] and in [11] were 3.84% [at 0.573 µM] (inactive) and -25.4%, respectively. Also, the Potency in assay [13] is 0.429 µM (active).

Take `CCCCCCCCCCCCCCCC(=O)O[C@@H]1CC(C)=C(/C=C/C(C)=C/C=C/C(C)=C/C=C/C=C(C)/C=C/C=C(C)/C=C/C2=C(C)C[C@@H](OC(=O)CCCCCCCCCCCCCCC)CC2(C)C)C(C)(C)C1`: the Potency result in assay [3], in assay [4], in assay [5], in assay [6], in assay [9] and in assay [12] was “inactive” in each case. The result in assay [8] and in assay [10] was inactive.

Regarding `CCCOc1ccc2[nH]cc(C3=CCNCC3)c2n1`, the Potency in assay [18] is 0.126 µM (active); in assay [19] it was > 46 µM (inactive); in assay [20], > 46 µM (inactive). Moreover, the call in assay [21] was inactive. Besides, the Potency entry in assay [22], in assay [23] and in assay [24] was “inactive” in each case.

Source of the values: PubChem BioAssay (NCATS).
